Results: PubChem BioAssay (NCATS)
Values joined by “and” are separate entries in the source; they are usually repeats but may differ in a detail not shown here. Identical values can stand only once. Inconclusive results are not listed. Active and inactive are the calls of the source. Unless noted, the call rests on the fitted dose curve; in most records, active means well fitted curve in the direction sought with a large enough effect; inconclusive means small, poorly fitted or top-dose-only effect, or another doubt; inactive means no such curve, though single readings can be large; an effect the other way counts as inactive or inconclusive.

What was measured:
[1] = target: Lysosomal acid glucosylceramidase (Homo sapiens) (UniProt P04062); experiment: Glucocerebrosidase-p2 (AID 348; in the data active means potency below about 10 µM; further: potency means the concentration at half of the fitted maximal effect); details: purified GBA, blue fluorogenic substrate, 40 min
Sequence of Lysosomal acid glucosylceramidase (Homo sapiens) (P04062 whole entry, looked up): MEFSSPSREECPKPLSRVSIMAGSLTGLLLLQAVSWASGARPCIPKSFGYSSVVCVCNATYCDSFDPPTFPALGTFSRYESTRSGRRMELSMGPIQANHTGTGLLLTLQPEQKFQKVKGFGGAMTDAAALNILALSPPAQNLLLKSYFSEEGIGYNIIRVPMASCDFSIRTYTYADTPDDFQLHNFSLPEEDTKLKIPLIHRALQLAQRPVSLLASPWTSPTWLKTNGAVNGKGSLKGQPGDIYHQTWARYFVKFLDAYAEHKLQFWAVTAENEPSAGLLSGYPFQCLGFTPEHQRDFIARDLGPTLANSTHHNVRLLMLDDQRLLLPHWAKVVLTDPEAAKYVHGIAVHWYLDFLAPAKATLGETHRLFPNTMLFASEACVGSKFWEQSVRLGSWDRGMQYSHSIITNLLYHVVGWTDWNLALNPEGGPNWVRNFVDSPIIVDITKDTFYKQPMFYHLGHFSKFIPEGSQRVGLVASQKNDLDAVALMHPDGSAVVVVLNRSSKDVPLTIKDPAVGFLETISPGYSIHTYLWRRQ
In short: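 Normal human glucocerebrosidase (0.2 nM) with blue fluorogenic substrate (80 uM final) in citrate/phosphate pH 5.9 with 10mM sodium taurocholate, 0.01% tween-20; 40 min RT, NaOH/glycine stop; fluorescence Ex 365/Em 440; AC50 from a titration from 0.6 nM upwards.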

[2] = AP1 Signaling Pathway (AID 357; active means well fitted curve in either direction with a large enough effect, not every such curve was filed as active;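 further: ME-180 reporter cells stimulated with EGF at its EC50 level; on the % scale 0 is the no-effect control and ±100 the full control effect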); details: ME-180 AP-1-bla reporter, EGF-induced, beta-lactamase ratio, 5 h; at 7.69 µM (top of the series) unless noted
In short: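 Titration-series screen for positive or negative modulators of EC50 EGF-induced signaling in ME-180 cells carrying an AP-1-driven beta-lactamase reporter. After 5 hours at 37 degrees Celsius, CCF4 460nm/530nm emission ratio gave %Activity; AC50 values derived.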

[3] = target: Cytochrome P450 1A2 (Homo sapiens) (UniProt P05177); experiment: p450-cyp1a2 (AID 410; calls by dose curve; further: potency means the concentration at half of the fitted maximal effect)
Sequence of Cytochrome P450 1A2 (Homo sapiens) (P05177 whole entry, looked up): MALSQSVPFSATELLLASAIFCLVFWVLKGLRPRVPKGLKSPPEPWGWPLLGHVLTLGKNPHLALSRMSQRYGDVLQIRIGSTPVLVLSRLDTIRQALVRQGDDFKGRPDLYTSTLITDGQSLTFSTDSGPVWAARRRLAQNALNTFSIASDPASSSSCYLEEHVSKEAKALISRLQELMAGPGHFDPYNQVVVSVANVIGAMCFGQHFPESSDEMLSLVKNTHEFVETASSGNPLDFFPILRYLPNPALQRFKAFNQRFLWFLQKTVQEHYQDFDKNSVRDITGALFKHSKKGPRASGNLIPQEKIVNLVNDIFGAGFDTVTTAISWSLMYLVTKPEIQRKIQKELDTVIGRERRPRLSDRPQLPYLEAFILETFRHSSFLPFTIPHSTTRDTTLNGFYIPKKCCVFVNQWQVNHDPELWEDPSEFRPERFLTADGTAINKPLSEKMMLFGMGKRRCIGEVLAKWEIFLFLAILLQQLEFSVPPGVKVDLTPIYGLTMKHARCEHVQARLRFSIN
In short: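 Read-out is luminescence from luciferin produced by CYP1A2 demethylation of Luciferin-ME (100uM, at Km). Detection reagent stopped the 60 min NADPH-dependent reaction; signals were normalized to 57 uM furafylline.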

[4] = Stat Signaling Pathway (AID 446; active means well fitted curve in either direction with a large enough effect, not every such curve was filed as active;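 further: ME-180 cervical cancer cells given 40 pM IL-6 alongside compound; SIE-controlled beta-lactamase reporter measured as 460/530 nm FRET emission ratio; on the % scale 0 is the no-effect control and ±100 the full control effect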); details: ME-180 SIE beta-lactamase reporter, IL-6 stimulated, 5 h; at 7.69 µM (top of the series) unless noted
In short: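 FRET read-out (405 nm excitation, 460/530 nm emission) of a beta-lactamase reporter under a STAT-inducible element in ME-180 cervical carcinoma cells. Cells with compound receive 40 pM IL-6 for 5 h. Values are normalised to AC90 stimulation and AC90 JAK-inhibitor controls.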

[5] = target: Glucocorticoid receptor (Homo sapiens) (UniProt P04150); experiment: GR-GFP Redistribution (AID 450;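 active means compounds whose dose series gives a full or clear partial fitted curve of increased nuclear translocation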; further: potency means the concentration at half of the fitted maximal effect); details: U2OS GR-GFP nuclear translocation, laser cytometry, 2 h
Sequence of Glucocorticoid receptor (Homo sapiens) (P04150 whole entry, looked up, the tested form may be a part): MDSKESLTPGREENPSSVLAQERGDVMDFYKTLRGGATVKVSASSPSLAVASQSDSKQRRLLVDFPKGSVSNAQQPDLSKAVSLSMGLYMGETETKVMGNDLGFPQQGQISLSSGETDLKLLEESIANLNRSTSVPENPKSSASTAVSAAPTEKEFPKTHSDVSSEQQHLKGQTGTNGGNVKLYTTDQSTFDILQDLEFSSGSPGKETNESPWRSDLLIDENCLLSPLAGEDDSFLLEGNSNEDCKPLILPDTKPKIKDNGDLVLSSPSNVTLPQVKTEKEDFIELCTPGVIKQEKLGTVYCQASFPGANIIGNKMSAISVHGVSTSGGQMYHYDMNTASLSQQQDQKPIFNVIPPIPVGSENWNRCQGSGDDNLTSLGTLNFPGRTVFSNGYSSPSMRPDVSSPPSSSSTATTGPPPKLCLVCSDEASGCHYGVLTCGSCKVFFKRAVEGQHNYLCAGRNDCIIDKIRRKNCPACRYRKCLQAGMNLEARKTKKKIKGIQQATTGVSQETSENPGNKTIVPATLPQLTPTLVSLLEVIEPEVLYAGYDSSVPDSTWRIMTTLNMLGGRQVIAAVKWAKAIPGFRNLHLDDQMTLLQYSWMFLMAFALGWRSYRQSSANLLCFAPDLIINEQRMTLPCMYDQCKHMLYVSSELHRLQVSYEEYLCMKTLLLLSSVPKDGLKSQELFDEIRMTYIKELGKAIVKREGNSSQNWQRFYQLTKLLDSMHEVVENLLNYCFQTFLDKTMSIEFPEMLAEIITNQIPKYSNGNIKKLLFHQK

[6] = target: Glucocorticoid receptor (Homo sapiens) (UniProt P04150); experiment: GR-EFC Redistribution (AID 451; calls by dose curve; further: potency means the concentration at half of the fitted maximal effect); details: CHO-K1 GR-EFC translocation, beta-gal luminescence, 2 h
In short: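 Translocation of GR-ED fusion to nuclear EA restores b-gal, read by luminescence after 1 h room-temperature detection. Engineered CHO-K1 biosensor cells, 1,000/well, exposed 2 h at 37 C to titrations up to 46 uM final.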

[7] = target: Mitogen-activated protein kinase 10 (Mus musculus) (UniProt Q61831); experiment: JNK3 AlphaScreen Assay (AID 530; active means well fitted curve in either direction with a large enough effect, not every such curve was filed as active;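 further: kinase came from lysate of stimulated human HepG2 cells; signal reports phosphorylation of biotinylated GST-cJun 1-79 at Ser73 with 10 µM ATP; on the % scale 0 is the no-effect control and ±100 the full control effect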)
In short: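 Kinase buffer: 20 mM Tris-HCl pH 7.6, 10 mM MgCl2, 1 mM DTT, 0.1 mM Na3VO4, 0.01% Tween-20; ATP 10 uM. Substrate biotin-GST-cJun(1-79), enzyme from activated HepG2 lysates. Detection by Ser73 phospho-antibody AlphaScreen.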

[8] = target: Cytochrome P450 3A4 (Homo sapiens) (UniProt P08684); experiment: qHTS Assay for Activators of Cytochrome P450 3A4 (AID 885); further: nearly all actives have a fitted effect of over 65% in size
Sequence of Cytochrome P450 3A4 (Homo sapiens) (P08684 whole entry, looked up): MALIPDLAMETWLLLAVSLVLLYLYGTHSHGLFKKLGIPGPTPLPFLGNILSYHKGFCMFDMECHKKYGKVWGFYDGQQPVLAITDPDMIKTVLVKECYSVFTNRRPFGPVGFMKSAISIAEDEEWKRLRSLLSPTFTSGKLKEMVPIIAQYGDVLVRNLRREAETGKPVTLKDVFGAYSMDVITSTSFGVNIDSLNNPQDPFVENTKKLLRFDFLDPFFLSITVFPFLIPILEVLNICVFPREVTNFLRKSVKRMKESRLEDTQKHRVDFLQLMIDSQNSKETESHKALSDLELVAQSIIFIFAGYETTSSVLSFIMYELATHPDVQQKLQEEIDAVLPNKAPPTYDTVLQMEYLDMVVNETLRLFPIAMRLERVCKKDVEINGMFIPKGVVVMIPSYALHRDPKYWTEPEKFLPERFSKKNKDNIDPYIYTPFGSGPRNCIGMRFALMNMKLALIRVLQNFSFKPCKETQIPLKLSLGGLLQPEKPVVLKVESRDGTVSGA
In short: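 Luminescent readout of luciferin formed from 25 uM Luciferin-PPXE (KM level) by 20 nM CYP3A4 in 200 mM KPO4, with 60 min NADPH-driven reaction at room temperature after 10 min compound exposure. Ketoconazole (57 uM) defined 100% inhibition.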

[9] = Confirmation and Secondary Assay for Modulators of Hemoglobin Beta Chain Splicing at IVS2 654 locus (AID 910);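 further: HeLa cells stably carrying EGFP split by mutant beta-globin IVS2-654 intron; per-well total GFP intensity by laser scanning cytometry after 2-day treatment; % of control where 0% means no effect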
In short: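 Readout: per-well total peak green fluorescence (488 nm ex, 500–520 nm em) from objects 5–250 µm, reflecting correct splicing of an EGFP-654 reporter. Compounds were applied for 2 days at 37 °C to overnight-plated HeLa EGFP-654 cells; controls were DMSO and 500 nM IVS2-654 PNA.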

[10] = qHTS Assay for Lipid Storage Modulators (AID 1519; calls by dose curve); details: Drosophila S3 cells, BODIPY lipid droplet/cell ratio, laser cytometry, cells loaded with oleic acid; for activity change, negative = inhibition: at 57.5 µM (top of the series)
In short: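 Cells seeded at 5,000 per well were treated with compounds over a concentration series and loaded with oleic acid (400 uM, as added). Lipid droplet fluorescence (488 nm excitation, 500-530 nm channel) was read by laser-scanning cytometry and normalized to 20 uM Triacsin C.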

[11] = target: Ubiquitin carboxyl-terminal hydrolase 1 (Homo sapiens) (UniProt O94782); experiment: Inhibitors of USP1/UAF1: Pilot qHTS (AID 504865);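 further: rhodamine fluorescence freed from ubiquitin-rhodamine substrate followed over time; top concentration of the series differs between compounds; on the % scale 0 is the no-effect control and ±100 the full control effect; nearly all actives have a fitted effect of over 35% in size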
Sequence of Ubiquitin carboxyl-terminal hydrolase 1 (Homo sapiens) (O94782 whole entry, looked up): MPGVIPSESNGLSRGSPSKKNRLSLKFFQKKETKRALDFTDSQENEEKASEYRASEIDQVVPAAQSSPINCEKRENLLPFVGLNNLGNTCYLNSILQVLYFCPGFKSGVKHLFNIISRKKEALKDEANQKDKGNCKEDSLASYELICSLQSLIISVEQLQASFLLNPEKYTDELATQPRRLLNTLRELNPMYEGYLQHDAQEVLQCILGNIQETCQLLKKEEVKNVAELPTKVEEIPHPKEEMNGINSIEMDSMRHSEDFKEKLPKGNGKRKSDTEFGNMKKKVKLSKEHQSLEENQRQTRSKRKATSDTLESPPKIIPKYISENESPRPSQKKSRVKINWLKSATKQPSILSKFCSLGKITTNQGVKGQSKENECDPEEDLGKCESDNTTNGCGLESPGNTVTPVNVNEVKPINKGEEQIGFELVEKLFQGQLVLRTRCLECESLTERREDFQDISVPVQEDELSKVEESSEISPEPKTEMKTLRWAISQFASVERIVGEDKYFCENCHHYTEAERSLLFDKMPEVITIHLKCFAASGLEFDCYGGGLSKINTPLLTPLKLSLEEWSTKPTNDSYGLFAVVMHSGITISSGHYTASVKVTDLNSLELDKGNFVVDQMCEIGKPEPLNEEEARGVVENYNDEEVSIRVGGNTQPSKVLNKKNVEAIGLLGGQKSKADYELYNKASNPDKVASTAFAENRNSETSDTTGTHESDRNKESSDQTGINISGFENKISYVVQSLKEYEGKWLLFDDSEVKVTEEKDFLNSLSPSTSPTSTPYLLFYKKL
In short: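 USP1/UAF1 complex (1nM) preincubated with compound 15 min at room temperature, then Ub-Rho substrate (150nM final) added. Fluorescence read kinetically at 480/540 nm, 6 reads every 60 seconds. Buffer: 50mM HEPES pH 7.8, 0.5mM EDTA, 0.1 mg/ml BSA, 1mM TCEP, 0.01% Tween-20.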

[12] = Counterscreen qHTS for small molecule stabilizers of the endoplasmic reticulum resident proteome: GLuc-NoTag assay (AID 1508627);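 further: SH-SY5Y cells given compound then 100 nM thapsigargin to empty ER calcium; 0% = thapsigargin alone and -100% = DMSO vehicle control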
In short: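 Counterscreen line: SH-SY5Y-GLuc-NoTag cells, treated with compound 19 hr before a 4 hr, 100 nM thapsigargin calcium depletion. Secreted Gaussia luciferase in the medium was measured by luminescence after coelenterazine was added (0.07x final), with cells unlysed.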

[13] = Confirmatory qHTS for small molecule stabilizers of the endoplasmic reticulum resident proteome: Secreted ER Calcium Modulated Protein (SERCaMP) assay (AID 1508628); further: nearly all actives have a fitted effect of over 40% in size; further: potency means the concentration at half of the fitted maximal effect
In short: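 GLuc-SERCaMP-expressing SH-SY5Y cells, pretreated 16 h with compound, are challenged with thapsigargin to empty ER calcium stores; after 4 h, coelenterazine is added directly to the medium and luminescence is imaged.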

[14] = Cell Viability qHTS for small molecule stabilizers of the endoplasmic reticulum resident proteome (AID 1508629); details: cell viability counter-screen, 100 nM thapsigargin for final 4 h;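 further: human SH-SY5Y neuroblastoma cells carrying the GLuc-SERCaMP reporter; compound exposure about 46 h in total before the viability read; on the % scale 0 is the no-effect control and ±100 the full control effect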
[15] = target: Dual specificity protein kinase CLK4 (Homo sapiens) (UniProt Q9HAZ1); experiment: qHTS Assay for Inhibitors of CDC-like Kinase 4 (Kinase-Glo Assay) (AID 1770); further: nearly all actives have a fitted effect of over 65% in size; further: potency means the concentration at half of the fitted maximal effect
Sequence of Dual specificity protein kinase CLK4 (Homo sapiens) (Q9HAZ1 whole entry, looked up): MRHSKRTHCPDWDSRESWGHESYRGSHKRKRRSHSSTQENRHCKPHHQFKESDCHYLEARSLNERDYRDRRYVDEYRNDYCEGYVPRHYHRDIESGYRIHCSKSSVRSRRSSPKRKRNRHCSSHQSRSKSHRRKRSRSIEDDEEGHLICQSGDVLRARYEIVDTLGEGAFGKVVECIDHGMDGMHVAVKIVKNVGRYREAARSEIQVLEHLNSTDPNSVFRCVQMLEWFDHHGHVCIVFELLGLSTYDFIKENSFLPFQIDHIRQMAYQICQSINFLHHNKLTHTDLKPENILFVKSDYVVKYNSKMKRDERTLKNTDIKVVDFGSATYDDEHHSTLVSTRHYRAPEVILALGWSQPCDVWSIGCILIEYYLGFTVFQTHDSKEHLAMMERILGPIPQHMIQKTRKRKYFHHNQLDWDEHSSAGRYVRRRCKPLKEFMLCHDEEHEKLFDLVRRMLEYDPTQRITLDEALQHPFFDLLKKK
In short: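 Recombinant human Clk4 (25 nM) phosphorylated RS repeat peptide (100 uM) with 1 uM ATP in Tris pH 7.5/MgCl2/EGTA/DTT/Triton buffer for 4.5 h at room temperature. Residual ATP was quantified by Kinase-Glo luciferase luminescence.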

[16] = target: Dual specificity protein kinase CLK4 (Homo sapiens) (UniProt Q9HAZ1); experiment: qHTS Assay for Inhibitors of CDC-like Kinase 4 (ADP-FP Assay) (AID 1795); further: nearly all actives have a fitted effect of over 60% in size; further: potency means the concentration at half of the fitted maximal effect
In short: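 Recombinant human Clk4 (6.25 nM) phosphorylated RS repeat peptide (100 uM) with 1 uM ATP in Tris pH 7.5/MgCl2/EGTA/DTT/Triton buffer for one hour. ADP was quantified by Transcreener competitive fluorescence polarization against an ADP calibration curve.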

[17] = target: 3',5'-cyclic-AMP phosphodiesterase 4B (Homo sapiens) (UniProt Q07343); experiment: qHTS Assay for Inhibitors of PDE-IV (AID 607; active means well fitted activation curve with a large enough effect in the main read-out, with a control signal flat, not every such curve was filed as active; further: % of control where 0% means no effect)
Sequence of 3',5'-cyclic-AMP phosphodiesterase 4B (Homo sapiens) (Q07343 whole entry, looked up): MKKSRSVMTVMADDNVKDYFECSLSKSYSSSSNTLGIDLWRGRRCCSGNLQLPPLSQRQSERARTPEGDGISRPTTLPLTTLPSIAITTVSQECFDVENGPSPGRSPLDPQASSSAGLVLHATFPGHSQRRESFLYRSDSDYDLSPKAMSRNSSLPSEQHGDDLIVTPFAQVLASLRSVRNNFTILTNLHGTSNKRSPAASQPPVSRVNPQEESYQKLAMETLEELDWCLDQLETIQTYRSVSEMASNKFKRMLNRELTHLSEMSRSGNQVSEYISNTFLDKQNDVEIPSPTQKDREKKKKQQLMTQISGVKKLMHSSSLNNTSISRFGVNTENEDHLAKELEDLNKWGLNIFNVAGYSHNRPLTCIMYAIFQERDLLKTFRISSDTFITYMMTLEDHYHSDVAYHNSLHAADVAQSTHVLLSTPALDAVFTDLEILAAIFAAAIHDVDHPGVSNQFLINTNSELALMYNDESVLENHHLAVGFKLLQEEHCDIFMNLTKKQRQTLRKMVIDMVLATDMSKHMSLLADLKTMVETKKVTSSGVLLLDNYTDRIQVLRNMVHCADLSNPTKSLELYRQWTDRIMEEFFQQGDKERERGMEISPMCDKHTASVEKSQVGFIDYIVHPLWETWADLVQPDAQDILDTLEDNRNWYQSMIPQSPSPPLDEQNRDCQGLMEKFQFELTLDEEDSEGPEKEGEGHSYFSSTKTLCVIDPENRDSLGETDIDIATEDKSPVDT
In short: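 Cell-based read-out of cAMP via a modified cyclic nucleotide-gated channel and membrane potential dye (535/590 nm) in HEK293 cells expressing PDE4 endogenously. Compounds tested up to 22.9 uM final; 100 uM RO 20-1724 reference.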

[18] = qHTS Assay for Identification of Small Molecule Agonists for Hypoxia Response Element Signaling Pathway (AID 914; active means well fitted activation curve with a large enough effect in the signal ratio, with a control signal flat, not every such curve was filed as active; the % refers to the signal ratio; further: potency means the concentration at half of the fitted maximal effect); details: ME-180 (cervical carcinoma) HRE-bla reporter, beta-lactamase ratio, CoCl2, 17 h; activation: stronger effect = higher value
In short: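 Read-out: CCF4 FRET ratio of 460nm to 530nm emission (excitation 405nm) after 2.5 hours at room temperature, taken from HRE-bla ME-180 cells that had been exposed to compound and EC50 CoCl2 for 17 hours.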

[19] = target: Dual specificity protein kinase CLK4 (Homo sapiens) (UniProt Q9HAZ1); experiment: qHTS Assay for Inhibitors of CDC-like Kinase 4 (ADP-Glo Assay) (AID 1771); further: on the % scale 0 is the no-effect control and ±100 the full control effect; nearly all actives have a fitted effect of over 70% in size
In short: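 In this ADP-Glo format, 1 uM ATP and 100 uM RS peptide served as substrates for 25 nM Clk4 in Mg2+/EGTA/DTT/Triton buffer; reactions ran 1 hr at room temperature before luminescent ADP quantification.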

[20] = NFAT Signaling Pathway (AID 444; active means well fitted curve in either direction with a large enough effect, not every such curve was filed as active); details: Jurkat NFAT-bla M1, carbachol, beta-lactamase ratio, 5 h; at 7.69 µM (top of the series) unless noted
In short: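 Read-out: CCF4 FRET ratio (460 nm/530 nm) after 1 h RT dye loading, used for %activity and AC50 from titration series. Cells: Jurkat NFAT-β-lactamase/M1 line, treated with compound plus 1 uM carbachol for 5 h, 37 °C.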

[21] = measured here: cell count channel max response
[22] = measured here: lipid channel max response

For `COc1ccccc1CNc1ncnc2ccc(-c3ccccc3CN(C)C)cc12`, the Potency [1] was > 11.4 µM (inactive), the activity change, negative = inhibition [2] was -6.09% (inactive) and the Potency [3] was 15.8 µM (active). For the same molecule, the activity, negative = inhibition [4] was -9.28% (inactive), the Potency [5] was > 46 µM (inactive) and the Potency [6] was > 46 µM (inactive). For the same molecule, the outcome [7] was “inactive”, the Potency [8] was “inactive” and the outcome [9] was “inactive”. The activity change, negative = inhibition [10] was 5.99% (inactive), the max response [10, 21] was -1.21% and the max response [10, 22] was 3.46%. The Potency [11] was “inactive”, the Potency [12] was “inactive” and the Potency [13] was 10 µM (active).

For `CC(C)(c1cc(Br)c(O)c(Br)c1)c1cc(Br)c(O)c(Br)c1`, the outcome [7] was “inactive”, the Potency [8] was “inactive” and the Potency [12] was “inactive”. The Potency [13] was “inactive” and the max response [14] was 18.1% (inactive) and 32.8% (inactive) and -0.114% (inactive).

In the case of `CN1CCN(c2nc(-c3ccc4c(c3)OCO4)nc3ccccc23)CC1`, the Potency [1] is reported as > 11.4 µM (inactive), the activity change, negative = inhibition [2] is reported as 21.8% (inactive) and the activity, negative = inhibition [4] is reported as -4.65% (inactive). The Potency [5] was > 46 µM (inactive), the Potency [6] was > 46 µM (inactive) and the outcome [7] was “inactive”. The activity change, negative = inhibition [10] was 8.71% (inactive), the max response [10, 21] was 28% and the max response [10, 22] was 35.9%. The Potency [15] was 17.8 µM (active), the Potency [16] was 14.1 µM (active) and the Potency [11] was “inactive”. The Potency [12] was “inactive” and the Potency [13] was 20 µM (active).

In the case of `COc1ccc(-c2nc3cnc(N4CCN(C)CC4)nc3n(-c3ccc(OC)cc3)c2=O)cc1`, the Potency [1] is reported as > 11.4 µM (inactive), the activity change, negative = inhibition [2] is reported as 41.4% (inactive) and the Potency [3] is reported as 15.8 µM (active). For the same molecule, the Potency [5] was > 9.22 µM (inactive), the Potency [6] was > 46 µM (inactive) and the outcome [7] was “inactive”. The Potency [17] was “inactive”, the Potency [18] was 3.16 µM (active) and the activity change, negative = inhibition [10] was 3.89% (inactive). The max response [10, 21] was 28.9%, the max response [10, 22] was 29.8% and the Potency [15] was “inactive”. For the same molecule, the Potency [19] was “inactive”, the Potency [16] was “inactive” and the Potency [11] was “inactive”. For the same molecule, the Potency [12] was “inactive” and the Potency [13] was “inactive”.

In the case of `COc1ccc(Oc2ncc3nc(-c4cc(F)cc(F)c4)c(=O)n(CCC#N)c3n2)cc1`, the Potency [1] is reported as > 11.4 µM (inactive), the activity change, negative = inhibition [2] is reported as -6.65% (inactive) and the activity change, negative = inhibition [20] is reported as -14.9% (inactive). The activity, negative = inhibition [4] was -11.4% (inactive), the Potency [6] was > 46 µM (inactive) and the Potency [17] was “inactive”. The Potency [12] was “inactive”, the Potency [13] was 31.6 µM (active) and the max response [14] was -0.74% (inactive).

In the case of `CN(C)c1ncc2nc(CCc3ccccc3)c(=O)n(C[C@H]3CCCO3)c2n1`, the Potency [1] is reported as > 11.4 µM (inactive), the activity change, negative = inhibition [2] is reported as -3.01% (inactive) and the activity change, negative = inhibition [20] is reported as -1.26% (inactive). For the same molecule, the activity, negative = inhibition [4] was 1.42% (inactive), the Potency [5] was > 9.22 µM (inactive) and the Potency [6] was > 46 µM (inactive). The outcome [7] was “inactive”, the Potency [12] was “inactive” and the Potency [13] was 39.8 µM (active). For the same molecule, the max response [14] was 23.4% (inactive).

For `FC(F)(F)c1ccccc1-c1nccc(N2CCNCC2)n1`, the Potency [1] was > 11.4 µM (inactive), the activity change, negative = inhibition [2] was -4.79% (inactive) and the Potency [3] was 10 µM (active). The activity change, negative = inhibition [20] was -3.28% (inactive), the activity, negative = inhibition [4] was 9.61% (inactive) and the Potency [5] was > 46 µM (inactive). For the same molecule, the Potency [6] was > 46 µM (inactive), the outcome [7] was “inactive” and the Potency [17] was “inactive”. For the same molecule, the activity change, negative = inhibition [10] was 4.7% (inactive), the max response [10, 21] was 10.7% and the max response [10, 22] was 12.2%. For the same molecule, the Potency [15] was “inactive”, the Potency [19] was “inactive” and the Potency [16] was “inactive”. For the same molecule, the Potency [11] was “inactive”, the Potency [12] was “inactive” and the Potency [13] was 15.8 µM (active).
